Source: PubChem BioAssay (NCATS)
For some of these results: Measured potencies and affinities stand elsewhere. Activity calls are given as the source filed them.

What was measured:
[1] = Ebola virus entry assay, green fluorescence channel
[2] = Ebola virus entry assay, blue channel fluorescence
[3] = Ebola virus entry assay, green fluorescence channel; remark: listed apart in the source
[4] = Ebola virus entry assay, ratio channel readout
[5] = Ebola virus entry assay, blue channel fluorescence; remark: listed apart in the source
[6] = Ebola virus entry assay, ratio channel
[7] = Ebola virus entry assay, reporter ratio channel; AC50: Channel type: primary unless noted; outcome: Channel type: primary unless noted
[8] = Ebola virus entry reporter assay, green channel fluorescence
[9] = qHTS profiling of the MIPE4 collection as inhibitors of Plasmodium falciparum (3D7) proliferation (AID 743344);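 note: scaled between DMSO vehicle wells and 0.29 µM artemisinin as full inhibition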; conditions: P. falciparum 3D7 in erythrocytes, SYBR Green DNA fluorescence, 72 h; at 28.5 µM (top of the series) unless noted
In short: (§1)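 Erythrocytes infected with P. falciparum (0.3% parasitemia, 2.5% hematocrit) incubated with compounds 72 h at 37 C, 5% CO2. Lysis with saponin/Triton buffer containing SYBR Green I, overnight at room temperature in the dark; DNA fluorescence (485/535 nm) normalised to 0.29 uM artemisinin and DMSO.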

[10] = qHTS profiling of the MIPE4 collection as inhibitors of Plasmodium falciparum (DD2) proliferation (AID 743345); conditions: P. falciparum Dd2 in erythrocytes, SYBR Green DNA, 72 h; at 28.5 µM (top of the series) unless noted
In short: as §1

[11] = qHTS profiling of the MIPE4 collection as inhibitors of Plasmodium falciparum (DD2) proliferation (Rep 2) (AID 743346); conditions: P. falciparum Dd2 in erythrocytes, SYBR Green DNA, 72 h; at 28.5 µM (top of the series) unless noted
In short: as §1

[12] = qHTS profiling of the MIPE4 collection as inhibitors of Plasmodium falciparum (HB3) proliferation (AID 743347);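 note: plate controls were DMSO vehicle wells for no effect and artemisinin wells for full effect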; conditions: P. falciparum HB3 in erythrocytes, SYBR Green DNA, 72 h; at 28.5 µM (top of the series) unless noted
In short: as §1

[13] = Ebola virus entry assay, blue channel (ratio component)
[14] = Ebola virus entry assay, green channel fluorescence
[15] = Ebola virus entry assay, blue channel fluorescence; remark: listed apart in the source
Throughout, for efficacy: 0% is about no effect.

COc1cc2c(cc1OC)C(=O)C(CC1CCN(Cc3ccccc3)CC1)C2 (stereo not given)
inactive: efficacy [1] 108% | outcome [2] | outcome [3] | outcome [4] | outcome [8]
active: AC50 [5] 35.5 µM | AC50 [6] 22.4 µM | AC50 [7] 22.4 µM

COc1cc2c(c(OC)c1OC)-c1ccc(OC)c(=O)cc1[C@@H](NC(C)=O)CC2
35.4%: growth, % of control [12]
inactive: efficacy [1] -81.3% | outcome [3] | outcome [7] inactive [Channel type: confirmation] | outcome [13]
34.7%: parasite growth, % of DMSO control [9]
42.5%: parasite growth, % of control (lower = inhibition) [11]
78.8%: parasite growth remaining, % of DMSO control (lower = more inhibition) [10]
active: AC50 [2] 0.316 µM | AC50 [4] 0.32 µM | AC50 [5] 22.4 µM | AC50 [6] 0.316 µM

C[C@@H](O)[C@H]1C(=O)N2C(C(=O)O)=C(S[C@@H]3CN[C@H](CNS(N)(=O)=O)C3)[C@H](C)[C@H]12
active: AC50 [7] 25.1 µM
inactive: efficacy [1] 41.5% | outcome [2] | outcome [3] | outcome [4] | outcome [5] | outcome [6] | outcome [13] | outcome [8]

CC[C@@H]([C@H](C)O)n1ncn(-c2ccc(N3CCN(c4ccc(OC[C@@H]5CO[C@@](Cn6cncn6)(c6ccc(F)cc6F)C5)cc4)CC3)cc2)c1=O
active: AC50 [2] 10 µM | AC50 [5] 4.47 µM | AC50 [6] 3.98 µM | AC50 [7] 3.98 µM
inactive: efficacy [1] 27.6% | outcome [3] | outcome [4]

CCCCc1oc2ccc(NS(C)(=O)=O)cc2c1C(=O)c1ccc(OCCCN(CCCC)CCCC)cc1
inactive: efficacy [1] -249% | outcome [3] | outcome [4] | outcome [7] inactive [Channel type: confirmation]
active: AC50 [2] 7.08 µM | AC50 [5] 0.891 µM | AC50 [6] 0.891 µM

COc1cc2nc(N3CCN(C(=O)C4COc5ccccc5O4)CC3)nc(N)c2cc1OC (stereo not given)
inactive: efficacy [1] 97.9% | outcome [2] | outcome [3] | outcome [4]
active: AC50 [5] 15.8 µM | AC50 [6] 15.8 µM | AC50 [7] 15.8 µM

Cc1ccsc1C(=CCCN1CCC[C@@H](C(=O)O)C1)c1sccc1C
inactive: efficacy [1] 57.2% | outcome [2] | outcome [3] | outcome [4] | outcome [8]
active: AC50 [5] 35.5 µM | AC50 [6] 20 µM | AC50 [7] 20 µM

O=C1c2cccc3c2[C@H](CCC3)CN1[C@@H]1CN2CCC1CC2
inactive: efficacy [1] 37.7% | outcome [2] | outcome [3] | outcome [4] | outcome [8]
active: AC50 [5] 20 µM | AC50 [6] 28.2 µM | AC50 [7] 28.2 µM

CN1C[C@H]2c3ccccc3Oc3ccc(Cl)cc3[C@@H]2C1
active: AC50 [5] 22.4 µM | AC50 [6] 14.1 µM | AC50 [7] 14.1 µM
inactive: efficacy [1] 60.4% | outcome [2] | outcome [3] | outcome [4]

COC(=O)[C@H]1[C@H]2C[C@@H]3c4[nH]c5cc(OC)ccc5c4CCN3C[C@H]2C[C@@H](OC(=O)c2cc(OC)c(OC)c(OC)c2)[C@@H]1OC
active: AC50 [5] 31.6 µM | AC50 [6] 25.1 µM | AC50 [7] 25.1 µM
inactive: efficacy [1] 32.6% | outcome [2] | outcome [3] | outcome [4] | outcome [8]

Cc1ccc(NC(=O)c2ccc(CN3CCN(C)CC3)cc2)cc1Nc1nccc(-c2cccnc2)n1
inactive: efficacy [1] 71.5% | outcome [2] | outcome [3] | outcome [4] | outcome [8]
active: AC50 [5] 22.4 µM | AC50 [6] 12.6 µM | AC50 [7] 12.6 µM

CCN1CCN(C(=O)N[C@@H](C(=O)N[C@@H]2C(=O)N3C(C(=O)O)=C(CSc4nnnn4C)CS[C@H]23)c2ccc(O)cc2)C(=O)C1=O
inactive: efficacy [1] -23.3% | outcome [2] | outcome [3] | outcome [4] | outcome [5] | outcome [14] | outcome [15] | outcome [7] | outcome [13]

CO/N=C(\C(=O)N[C@@H]1C(=O)N2C(C(=O)O)=C(CSc3nc(=O)c(O)nn3C)CS[C@H]12)c1csc(N)n1
inactive: efficacy [1] 11.1% | outcome [2] | outcome [3] | outcome [4] | outcome [5] | outcome [14] | outcome [15] | outcome [7] | outcome [13] | outcome [8]

C[C@@H](c1ncncc1F)C(O)(Cn1cncn1)c1ccc(F)cc1F (stereo not given in full)
inactive: efficacy [1] -14.3% | outcome [2] | outcome [3] | outcome [4] | outcome [5] | outcome [14] | outcome [15] | outcome [7] | outcome [13]

CCCCC1=NC2(CCCC2)C(=O)N1Cc1ccc(-c2ccccc2-c2nn[nH]n2)cc1
inactive: efficacy [1] 32.1% | outcome [2] | outcome [3] | outcome [4] | outcome [5] | outcome [14] | outcome [15] | outcome [7] | outcome [13] | outcome [8]

CC(C)[N+](C)(CCOC(=O)C1c2ccccc2Oc2ccccc21)C(C)C
inactive: efficacy [1] -23.3% | outcome [2] | outcome [3] | outcome [4] | outcome [5] | outcome [14] | outcome [15] | outcome [7] | outcome [13] | outcome [8]

Cc1nc(Nc2ncc(C(=O)Nc3c(C)cccc3Cl)s2)cc(N2CCN(CCO)CC2)n1
inactive: efficacy [1] 82.9% | outcome [2] | outcome [3] | outcome [4] | outcome [8]
active: AC50 [5] 8.91 µM | AC50 [6] 7.94 µM | AC50 [7] 7.94 µM
